Several values for one entry are separate records, joined by “and”; a condition that tells them apart may be missing. Identical values can stand only once. Results filed as inconclusive are left out. Some compounds were tested as several samples or in several runs, with calls that do not always agree. Activity calls are given as the source filed them. Unless noted, calls follow the shape of the dose curve; as a rule, active = well fitted curve in the direction sought with a large enough effect in the repeat runs; inconclusive = weak or mixed curves; inactive = no such curve, though single readings can be large; an effect the other way counts as inactive or inconclusive.
Experiments:
[1] = qHTS assay to identify small molecule agonists of the TGF-beta/Smad signaling pathway - cell viability counter screen (AID 1346829); also: top concentration of the series differs between compounds; nearly all actives have a fitted effect of over 45% in size
How it was run: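 In parallel with the Smad reporter read, viability of HEK 293T cells stably carrying SBE-bla is quantified by ATP luminescence following 5 hr compound treatment.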

[2] = qHTS assay to identify small molecule agonists of the TGF-beta/Smad signaling pathway (AID 1346859; active = well fitted activation curve with a large enough effect in the signal ratio in the repeat runs, not every such curve was filed as active; the % refers to the signal ratio; also: series mostly up to about 77 µM)
How it was run: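 Each well held 4,000 SBE-bla HEK 293T cells incubated overnight before compound addition; 5 hr later the cleavable FRET substrate went on for 2 hr at room temperature, and fluorescence was read at two emissions.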

[3] = Human pregnane X receptor (PXR) small molecule agonists, qHTS cell viability counter screen (AID 1346977); also: nearly all actives have a fitted effect of over 50% in size; also: potency is read from the fitted curve at half-maximal effect
How it was run: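 Tox21 qHTS format; PXR-Luc HepG2, 2,000/well, charcoal-stripped FBS 5%. Cpd exposure 24hr. Read: CellTiter-Fluor fluorescence, multiplexed with luciferase.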

[4] = Caspase-3/7 induction in HepG2 cells by small molecules, qHTS assay (AID 1346978); also: nearly all actives have a fitted effect of over 15% in size
How it was run: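 Wild-type HepG2 cells (2,000/well) were settled 5 h at 37 C, 5% CO2, then exposed to compounds in DMSO for 17 h. Caspase-3/7 activity was read by luminescence 30 min after adding Caspase-Glo 3/7 reagent at room temperature.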

[5] = Caspase-3/7 induction in CHO-K1 cells by small molecules, qHTS assay (AID 1346980); also: nearly all actives have a fitted effect of over 15% in size
How it was run: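 Wild-type cells were seeded at 1,500 per well and settled 5 hr at 37 C, 5% CO2, then exposed to DMSO-dissolved compounds for 17 hr. Caspase-Glo 3/7 reagent was added, and luminescence was read after 30min at room temperature.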

[6] = Caspase-3/7 induction in HepG2 cells by small molecules, qHTS cell viability counter screen (AID 1346981); also: series mostly up to about 92 µM; nearly all actives have a fitted effect of over 30% in size
How it was run: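 Wild-type HepG2 cells, 2,000/well, settled 5 hr at 37 C, 5% CO2 before compound addition. Viability read by CellTiter-Fluor fluorescence, reagent added after 16 hr compound exposure, then 1 hr at 37C, in the same wells as the caspase read.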

[7] = target: Nuclear receptor subfamily 1 group I member 2 (Homo sapiens) (UniProt O75469); assay: Human pregnane X receptor (PXR) small molecule agonists, qHTS assay (AID 1346982); also: nearly all actives have a fitted effect of over 35% in size; also: potency is read from the fitted curve at half-maximal effect
How it was run: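 PXR-Luc HepG2 reporter cells (CYP3A4-driven luciferase) in 5% charcoal-stripped FBS medium, plated 5 h before compound addition, then treated 24 h at 37C. Luciferase read by ONE-Glo luminescence after 30 min at room temperature.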

[8] = target: Cytochrome P450 2D6 (Homo sapiens) (UniProt P10635); assay: Cytochrome P450 Family 2 Subfamily D Member 6 (CYP2D6) small molecule antagonists: luciferase reporter qHTS assay (AID 1671196); also: nearly all actives have a fitted effect of over 50% in size; also: potency is read from the fitted curve at half-maximal effect
How it was run: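 Cell-free P450-Glo system: CYP2D6 with proluciferin substrate was pre-incubated with compound for 10 min, then reacted with NADPH regeneration for 1 h at room temperature. Luciferin product was detected after 20 min, and data were reported as relative luminescence units.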

[9] = target: Cytochrome P450 2C19 (Homo sapiens) (UniProt P33261); assay: Cytochrome P450 Family 2 Subfamily C Member 19 (CYP2C19) small molecule antagonists: luciferase reporter qHTS assay (AID 1671197); also: nearly all actives have a fitted effect of over 65% in size; also: potency is read from the fitted curve at half-maximal effect
How it was run: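 Compounds were tested on CYP2C19 activity via proluciferin conversion to luciferin. The 37C, 1 h reaction followed NADPH addition; detection reagent stopped it.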

[10] = target: Cytochrome P450 1A2 (Homo sapiens) (UniProt P05177); assay: Cytochrome P450 Family 1 Subfamily A Member 2 (CYP1A2) small molecule antagonists: luciferase reporter qHTS assay (AID 1671199); also: nearly all actives have a fitted effect of over 50% in size; also: potency is read from the fitted curve at half-maximal effect
How it was run: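 P450-Glo CYP1A2 enzyme–proluciferin substrate mix with compound 10 min at room temperature, then NADPH regeneration 1 h at room temperature. Luciferin detection reagent added, luminescence read after 20 min; furafylline positive control.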

[11] = target: Voltage-gated inwardly rectifying potassium channel KCNH2 (Homo sapiens) (UniProt Q12809); assay: Human Ether-a-go-go-Related Gene (hERG) channel small molecule antagonists: fluorescence cell-based qHTS assay (AID 1671200);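 also: hERG-expressing U2OS cells given a thallium stimulus after FluxOR II dye loading; series mostly up to about 77 µM; nearly all actives have a fitted effect of over 50% in size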
How it was run: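 Kinetic two-minute fluorescence traces, sampled at 1 s, were collected following thallium stimulus of U2OS cells (1000 per well) that had been cultured overnight at 37 C and loaded with FluxOR II.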

[12] = target: Cytochrome P450 3A4 (Homo sapiens) (UniProt P08684); assay: Cytochrome P450 Family 3 Subfamily A Member 4 (CYP3A4) small molecule antagonists: luciferase reporter qHTS assay (AID 1671201)
How it was run: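 Proluciferin-to-luciferin conversion by CYP3A4, NADPH-regenerated, 1 h RT; luminescence read as RLU. Ketoconazole as control.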

[13] = Caspase-3/7 induction in CHO-K1 cells by small molecules, qHTS cell viability counter screen (AID 1346979); also: nearly all actives have a fitted effect of over 35% in size; also: potency is read from the fitted curve at half-maximal effect
How it was run: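 CellTiter-Fluor viability check, qHTS format: wild-type CHO-K1, 16hr compound treatment, 1hr reagent incubation, fluorescence read.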

[14] = target: Cytochrome P450 2C9 (Homo sapiens) (UniProt P11712); assay: Cytochrome P450 Family 2 Subfamily C Member 9 (CYP2C9) small molecule antagonists: luciferase reporter qHTS assay (AID 1671198); also: nearly all actives have a fitted effect of over 50% in size; also: potency is read from the fitted curve at half-maximal effect
How it was run: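 CYP2C9 activity was measured with a P450-Glo proluciferin substrate. Enzyme–substrate mix was held with compound for 10 min at room temperature, then NADPH regeneration solution was added for 1 h at 37C. Luciferin product was read as luminescence.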

[15] = target: Nuclear receptor subfamily 1 group I member 2 (Rattus norvegicus) (UniProt Q9R1A7); assay: Rat pregnane X receptor (rPXR) activation by small molecules, qHTS assay (AID 1346983); conditions: rPXR luciferase reporter cells, One-Glo luminescence, 24 h; max activation: stronger effect = higher value; also: nearly all actives have a fitted effect of over 20% in size; also: potency is read from the fitted curve at half-maximal effect
How it was run: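 Cell-based rPXR luciferase reporter assay, 2,000 cells per well, rested 5hr at 37 C before compound addition in DMSO, then 24 hr at 37 C. One-Glo reagent was added and luminescence read after 30 min at room temperature.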

[16] = target: Nuclear receptor subfamily 1 group I member 2 (Homo sapiens) (UniProt O75469); assay: Human pregnane X receptor (PXR) activation by small molecules, qHTS assay (AID 1346985); also: nearly all actives have a fitted effect of over 40% in size
How it was run: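 DPX-2 cells (HepG2 co-transfected with a PXR response element and a CYP3A4-promoter luciferase construct) were seeded at 2,000 per well, rested 5 hr at 37C, then exposed to DMSO-dissolved compounds for 24 hr. Activation was read as luciferase luminescence.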

[17] = target: Nuclear receptor subfamily 1 group I member 2 (Homo sapiens) (UniProt O75469); assay: CYP3A4 induction through human pregnane X receptor (PXR) by small molecules, qHTS assay (AID 1346984); also: nearly all actives have a fitted effect of over 40% in size
How it was run: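 DPX-2 HepG2 cells carrying a PXR response element and CYP3A4-promoter luciferase construct, treated with compounds 24 hr at 37C. Then P450-Glo CYP3A4 Luciferin-IPA substrate (3uM final) for 3 hr at 37C, One-Glo added, luminescence read.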
% is scaled to controls: 0 for no effect and ±100 for the full control effect.

Chain of Cytochrome P450 2C19 (Homo sapiens) (P33261 whole entry, looked up): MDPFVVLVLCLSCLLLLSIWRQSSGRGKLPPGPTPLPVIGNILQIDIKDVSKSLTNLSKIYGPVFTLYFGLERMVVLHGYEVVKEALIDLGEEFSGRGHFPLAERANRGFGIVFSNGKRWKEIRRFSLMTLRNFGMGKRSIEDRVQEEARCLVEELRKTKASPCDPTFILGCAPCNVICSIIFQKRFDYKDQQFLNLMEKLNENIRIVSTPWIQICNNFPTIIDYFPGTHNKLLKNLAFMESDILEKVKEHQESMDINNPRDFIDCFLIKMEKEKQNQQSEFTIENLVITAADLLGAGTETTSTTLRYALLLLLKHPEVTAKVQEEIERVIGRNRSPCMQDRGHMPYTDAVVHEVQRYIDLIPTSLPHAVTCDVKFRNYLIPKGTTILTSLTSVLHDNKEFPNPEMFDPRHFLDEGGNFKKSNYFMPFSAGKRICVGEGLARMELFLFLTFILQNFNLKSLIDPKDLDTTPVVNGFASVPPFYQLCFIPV
Chain of Nuclear receptor subfamily 1 group I member 2 (Homo sapiens) (O75469 whole entry, looked up): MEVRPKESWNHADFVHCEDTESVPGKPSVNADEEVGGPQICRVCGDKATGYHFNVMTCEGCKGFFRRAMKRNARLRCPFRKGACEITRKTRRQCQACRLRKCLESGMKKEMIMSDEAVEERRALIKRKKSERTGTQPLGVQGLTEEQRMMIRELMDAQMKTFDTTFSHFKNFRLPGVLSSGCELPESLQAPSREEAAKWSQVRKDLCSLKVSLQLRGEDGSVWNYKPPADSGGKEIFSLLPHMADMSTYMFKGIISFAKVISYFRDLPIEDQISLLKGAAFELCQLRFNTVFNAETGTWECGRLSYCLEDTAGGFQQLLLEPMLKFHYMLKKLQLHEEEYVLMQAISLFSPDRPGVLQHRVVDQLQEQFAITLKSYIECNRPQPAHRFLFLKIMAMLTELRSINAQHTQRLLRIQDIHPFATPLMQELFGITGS
Chain of Nuclear receptor subfamily 1 group I member 2 (Rattus norvegicus) (Q9R1A7 whole entry, looked up): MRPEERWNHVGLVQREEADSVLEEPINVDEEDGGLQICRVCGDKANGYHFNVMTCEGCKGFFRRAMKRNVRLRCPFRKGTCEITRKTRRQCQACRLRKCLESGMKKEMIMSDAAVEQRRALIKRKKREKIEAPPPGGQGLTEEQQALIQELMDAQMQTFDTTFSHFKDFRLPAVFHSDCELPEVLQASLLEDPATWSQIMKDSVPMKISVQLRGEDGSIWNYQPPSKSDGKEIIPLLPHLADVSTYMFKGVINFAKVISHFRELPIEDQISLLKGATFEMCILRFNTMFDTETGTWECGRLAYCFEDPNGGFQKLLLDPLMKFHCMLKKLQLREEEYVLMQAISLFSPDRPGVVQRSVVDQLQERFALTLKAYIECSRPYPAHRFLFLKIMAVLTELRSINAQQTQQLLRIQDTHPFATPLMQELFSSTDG
Chain of Cytochrome P450 2D6 (Homo sapiens) (P10635 whole entry, looked up): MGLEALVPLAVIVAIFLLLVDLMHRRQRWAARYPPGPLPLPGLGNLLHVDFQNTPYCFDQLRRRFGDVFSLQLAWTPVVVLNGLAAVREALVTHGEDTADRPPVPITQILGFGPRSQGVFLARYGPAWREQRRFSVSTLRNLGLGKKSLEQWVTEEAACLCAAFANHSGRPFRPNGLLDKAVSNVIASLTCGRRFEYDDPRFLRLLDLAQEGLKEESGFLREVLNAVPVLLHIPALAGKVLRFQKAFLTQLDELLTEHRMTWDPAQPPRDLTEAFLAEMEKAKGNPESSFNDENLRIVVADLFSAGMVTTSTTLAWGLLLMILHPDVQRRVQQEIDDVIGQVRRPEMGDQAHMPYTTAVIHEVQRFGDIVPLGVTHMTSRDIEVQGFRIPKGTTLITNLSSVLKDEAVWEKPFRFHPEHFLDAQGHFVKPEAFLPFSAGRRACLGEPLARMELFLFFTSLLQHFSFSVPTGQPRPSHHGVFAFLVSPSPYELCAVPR
Chain of Voltage-gated inwardly rectifying potassium channel KCNH2 (Homo sapiens) (Q12809 whole entry, looked up): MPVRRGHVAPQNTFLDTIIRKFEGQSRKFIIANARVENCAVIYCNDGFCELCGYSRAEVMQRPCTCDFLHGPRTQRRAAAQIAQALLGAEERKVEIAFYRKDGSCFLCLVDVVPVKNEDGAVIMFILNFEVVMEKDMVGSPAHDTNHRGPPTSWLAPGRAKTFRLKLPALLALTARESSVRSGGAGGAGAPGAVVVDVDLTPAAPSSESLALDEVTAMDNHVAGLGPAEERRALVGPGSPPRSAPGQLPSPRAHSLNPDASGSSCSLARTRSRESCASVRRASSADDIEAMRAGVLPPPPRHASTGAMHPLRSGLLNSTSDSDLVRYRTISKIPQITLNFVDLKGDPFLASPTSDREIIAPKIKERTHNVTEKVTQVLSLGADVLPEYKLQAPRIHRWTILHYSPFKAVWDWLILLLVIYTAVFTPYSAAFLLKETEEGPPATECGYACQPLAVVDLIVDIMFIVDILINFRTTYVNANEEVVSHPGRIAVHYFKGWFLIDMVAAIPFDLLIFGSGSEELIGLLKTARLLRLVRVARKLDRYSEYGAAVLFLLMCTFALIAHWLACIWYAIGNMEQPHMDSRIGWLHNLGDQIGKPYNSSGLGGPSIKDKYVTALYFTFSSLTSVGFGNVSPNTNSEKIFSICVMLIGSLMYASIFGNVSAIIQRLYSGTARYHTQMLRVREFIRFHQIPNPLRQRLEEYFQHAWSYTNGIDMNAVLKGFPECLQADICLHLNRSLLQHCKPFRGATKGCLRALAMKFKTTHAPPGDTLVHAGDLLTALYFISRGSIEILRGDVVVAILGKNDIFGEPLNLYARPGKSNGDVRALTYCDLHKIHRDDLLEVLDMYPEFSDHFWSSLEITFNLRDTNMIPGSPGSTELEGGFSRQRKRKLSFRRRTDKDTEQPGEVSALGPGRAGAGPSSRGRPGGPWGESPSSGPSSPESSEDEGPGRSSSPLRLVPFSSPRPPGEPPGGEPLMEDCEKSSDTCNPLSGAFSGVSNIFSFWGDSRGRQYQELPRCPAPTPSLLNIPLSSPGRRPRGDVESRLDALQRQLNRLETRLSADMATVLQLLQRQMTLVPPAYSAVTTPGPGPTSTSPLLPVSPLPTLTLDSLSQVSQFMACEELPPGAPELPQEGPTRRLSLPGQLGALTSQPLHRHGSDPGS
Chain of Cytochrome P450 2C9 (Homo sapiens) (P11712 whole entry, looked up): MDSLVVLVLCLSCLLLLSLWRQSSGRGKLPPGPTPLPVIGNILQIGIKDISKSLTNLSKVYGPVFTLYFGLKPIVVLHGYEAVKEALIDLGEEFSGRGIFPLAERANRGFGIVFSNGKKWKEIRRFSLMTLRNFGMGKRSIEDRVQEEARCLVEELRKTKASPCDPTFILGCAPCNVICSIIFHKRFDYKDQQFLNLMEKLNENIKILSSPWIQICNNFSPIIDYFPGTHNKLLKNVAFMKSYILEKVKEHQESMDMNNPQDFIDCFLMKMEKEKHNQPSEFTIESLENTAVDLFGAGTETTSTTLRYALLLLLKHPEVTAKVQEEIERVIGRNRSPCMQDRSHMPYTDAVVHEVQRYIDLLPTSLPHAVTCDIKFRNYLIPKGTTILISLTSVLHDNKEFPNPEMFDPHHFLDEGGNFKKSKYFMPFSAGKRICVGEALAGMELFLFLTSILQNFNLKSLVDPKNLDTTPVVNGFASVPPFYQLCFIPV
Chain of Cytochrome P450 3A4 (Homo sapiens) (P08684 whole entry, looked up): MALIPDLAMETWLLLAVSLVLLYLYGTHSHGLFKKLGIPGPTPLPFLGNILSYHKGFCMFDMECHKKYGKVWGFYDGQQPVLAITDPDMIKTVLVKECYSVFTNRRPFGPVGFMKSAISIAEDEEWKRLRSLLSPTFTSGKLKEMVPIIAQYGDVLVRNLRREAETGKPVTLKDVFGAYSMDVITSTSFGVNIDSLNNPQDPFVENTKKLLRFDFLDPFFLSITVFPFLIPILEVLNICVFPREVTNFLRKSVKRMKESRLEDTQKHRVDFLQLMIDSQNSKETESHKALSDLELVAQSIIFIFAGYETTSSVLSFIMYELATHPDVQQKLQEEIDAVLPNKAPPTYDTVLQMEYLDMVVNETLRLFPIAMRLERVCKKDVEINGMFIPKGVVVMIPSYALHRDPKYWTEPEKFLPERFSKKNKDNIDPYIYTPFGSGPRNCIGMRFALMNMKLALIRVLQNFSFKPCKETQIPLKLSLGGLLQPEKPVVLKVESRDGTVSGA
Chain of Cytochrome P450 1A2 (Homo sapiens) (P05177 whole entry, looked up): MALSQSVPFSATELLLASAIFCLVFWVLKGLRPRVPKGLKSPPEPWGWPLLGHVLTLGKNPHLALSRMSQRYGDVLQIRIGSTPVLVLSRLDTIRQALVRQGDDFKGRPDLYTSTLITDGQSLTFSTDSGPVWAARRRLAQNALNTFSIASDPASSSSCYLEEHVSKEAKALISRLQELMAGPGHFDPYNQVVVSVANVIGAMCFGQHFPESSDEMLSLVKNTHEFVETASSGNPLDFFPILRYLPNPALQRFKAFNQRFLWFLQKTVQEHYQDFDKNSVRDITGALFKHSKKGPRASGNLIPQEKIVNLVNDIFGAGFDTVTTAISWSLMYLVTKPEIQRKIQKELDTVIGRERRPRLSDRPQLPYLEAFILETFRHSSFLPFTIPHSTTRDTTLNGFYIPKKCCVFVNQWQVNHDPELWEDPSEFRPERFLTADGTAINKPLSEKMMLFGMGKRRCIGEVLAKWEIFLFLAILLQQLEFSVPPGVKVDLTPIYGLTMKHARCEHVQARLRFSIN

CCCCC(CC)CO (stereo unspecified)
inactive: Potency [1] | outcome [2] | Potency [3] | Potency [4] | outcome [5] | Potency [6] | Potency [7] | Potency [8] | Potency [9] | Potency [10] | outcome [11] | Potency [12]

O=C(O)c1ccccc1C(c1ccc(O)cc1)c1ccc(O)cc1
2.44 µM (active) and inactive: Potency [7]
inactive: Potency [1] | outcome [2] | Potency [3] | Potency [4] | outcome [5] | Potency [6] | Potency [8] | Potency [9] | Potency [10] | outcome [11] | Potency [12]

CCCCCC1=CCCC1=O
62.4 µM (active) and inactive: Potency [7]
20.4 µM (active) and inactive: Potency [9]
inactive: Potency [1] | outcome [2] | Potency [3] | Potency [4] | Potency [13] | outcome [5] | Potency [6] | Potency [8] | Potency [10] | outcome [11] | Potency [12]

ON=C1CCCCC1
inactive: Potency [1] | outcome [2] | Potency [3] | Potency [4] | Potency [13] | outcome [5] | Potency [6] | Potency [7] | Potency [8] | outcome [11] | Potency [12]
32 µM (active) and inactive: Potency [9] | Potency [10]

c1ccc2scnc2c1
inactive: Potency [1] | outcome [2] | Potency [3] | Potency [4] | outcome [5] | Potency [6] | Potency [7] | Potency [8] | Potency [9] | Potency [14] | outcome [11] | Potency [12]

CC(=O)CC(=O)Nc1ccccc1
inactive: Potency [1] | outcome [2] | Potency [3] | Potency [4] | Potency [13] | outcome [5] | Potency [6] | Potency [7] | Potency [8] | outcome [11] | Potency [12]
active: Potency [9] 70.9 µM | Potency [10] 35.5 µM and 39.9 µM

NNc1nncc2ccccc12
inactive: Potency [1] | outcome [2] | activity change, negative = cytotoxicity [3] 6.87% [at 19 µM] | Potency [4] | activity change, negative = cytotoxicity [13] -0.255% [at 19 µM] | outcome [5] | Potency [6] | outcome [11]
active: Potency [3] 48.6 µM | Potency [13] 43.3 µM | Potency [15] 0.112 µM

c1ccc2c(c1)ccc1ccccc12
inactive: Potency [1] | outcome [2] | Potency [3] | Potency [4] | Potency [13] | outcome [5] | Potency [6] | Potency [7] | Potency [8] | outcome [11] | Potency [12]
active: Potency [9] 77.5 µM and 39.9 µM | Potency [10] 6.16 µM and 3.99 µM

C#C[C@]1(O)CC[C@H]2[C@@H]3CCC4=CC(=O)CC[C@@H]4[C@H]3CC[C@@]21C
active: Potency [13] 61.1 µM | Potency [7] 48.6 µM | Potency [9] 5.03 µM and 4.36 µM
inactive: Potency [1] | outcome [2] | Potency [3] | Potency [4] | outcome [5] | Potency [6] | max activation [15] -1% | Potency [16] | Potency [8] | Potency [10] | outcome [11]

CCOC(=O)NNc1nncc2ccccc12
active: Potency [8] 35.6 µM | Potency [10] 20 µM
inactive: Potency [1] | outcome [2] | Potency [3] | Potency [4] | outcome [5] | Potency [6] | Potency [7] | Potency [9] | outcome [11] | Potency [12]

COc1cc(Cc2cnc(N)nc2N)cc(OC)c1OC
35.5 µM (active) and inactive: Potency [10]
inactive: Potency [1] | outcome [2] | Potency [3] | Potency [4] | Potency [13] | outcome [5] | Potency [6] | Potency [8] | Potency [9] | Potency [14] | outcome [11]

COc1ccc2cc([C@H](C)C(=O)O)ccc2c1
inactive: Potency [1] | outcome [2] | Potency [3] | outcome [5] | Potency [6]

CC(=O)Nc1ccccc1
71.3 µM (active) and inactive: Potency [9]
inactive: Potency [1] | outcome [2] | Potency [3] | Potency [4] | outcome [5] | Potency [6] | Potency [7] | max activation [15] -1.12% | outcome [17] | Potency [16] | Potency [8] | Potency [10] | outcome [11] | Potency [12]

CCCCCCCCCCCCS
inactive: Potency [1] | outcome [2] | Potency [3] | Potency [4] | Potency [13] | outcome [5] | Potency [6] | Potency [7] | Potency [8] | Potency [9] | Potency [14] | Potency [10] | outcome [11] | Potency [12]

COc1ccc(Nc2ccccc2)c(C)c1
inactive: Potency [1] | outcome [2] | Potency [3] | Potency [4] | Potency [13] | outcome [5] | Potency [6] | Potency [8] | Potency [14] | outcome [11] | Potency [12]
inactive and 11.2 µM (active): Potency [10]
inactive and 3.17 µM (active): Potency [9]
inactive and 54.5 µM (active): Potency [7]

C=C(C)C(=O)Nc1ccc(Cl)c(Cl)c1
inactive: Potency [1] | outcome [2] | Potency [3] | Potency [4] | outcome [5] | Potency [6] | Potency [8] | outcome [11] | Potency [12]
active: Potency [7] 61.8 µM and 54.3 µM | Potency [9] 22.7 µM and 31.6 µM | Potency [14] 36 µM and 63 µM | Potency [10] 2.86 µM and 5 µM

O=C(O)CCCC[C@@H]1SC[C@@H]2NC(=O)N[C@@H]21
inactive: Potency [1] | outcome [2] | Potency [3] | Potency [4] | Potency [13] | outcome [5] | Potency [6] | Potency [7] | Potency [8] | Potency [9] | Potency [10] | outcome [11] | Potency [12]

— PubChem BioAssay (Tox21)
